This is a sample that favours compounds with a hit; in the whole collection about 8% have one here.
Lassa entry – inhibitors of Lassa virus binding or entry into cells | hit rate 4.1% among 18,000 | Potency, µM (titrated, usually from 49.2 µM), hits mostly inhibitors | AID 720533 | Lassa virus pseudotyped entry inhibition, cell-based qHTS
MARV entry inh – Marburg virus entry inhibition. Marburg virus pseudotype entry/binding inhibition, cell-based. Potency, µM (top dose mostly 49.2 µM), actives largely listed as inhibitors. hit rate 6.5% among 18,000. AID 720532
Numbers stand for hits; n = inactive; u = inconclusive; x = no result shown; ! = a repeat was not active; [ ] = another dose, or the depositor's remark. The call rests on the fitted dose curve; tested in HEK293 cells.

SMILES | Lassa entry | MARV entry inh
CCC1CN(CCNC(=O)c2ccnc(Cl)c2)Cc2cc(OC)ccc2O1 (stereo unspecified) | u | n
CCOC(=O)[C@H](CCc1ccccc1)N[C@@H](C)C(=O)N1C(=O)N(C)C[C@H]1C(=O)O | n | n
CCOc1ccc2c(-c3ccnc(Nc4cc(OC)cc(C(F)(F)F)c4)n3)cnn2n1 | x | 6.28µM
C=C1CC[C@@]2(O)[C@H]3Cc4ccc(O)c5c4[C@@]2(CCN3CC2CC2)[C@H]1O5 | n | n
C/C=C1\[C@H]2C=C(C)C[C@]1(N)c1ccc(=O)[nH]c1C2 | n | n
CCCC(=O)O[C@]1(C(=O)CCl)[C@@H](C)C[C@H]2[C@@H]3CCC4=CC(=O)C=C[C@]4(C)[C@@]3(F)C(=O)C[C@@]21C | u | 7.9µM
CCCCCCCCCCCCCC[n+]1ccc(C)cc1 | 22µM | u
CC=Cc1cc2ccccc2c2c(C(=O)OC)c(C(=O)OC)c(C(=O)OC(C)(C)C)n12 | n[8.59 µM] | u
O=c1cc(-c2ccccc2O)oc2c1ccc1ccccc12 | n | n
C=CC[C@@H]1C=C[C@@H](OC(=O)OCC)[C@@H](COC(=O)OCC)O1 | n[8.59 µM] | n[8.59 µM]
CC(C)Oc1cccc(NC(=O)c2ccccc2C(F)(F)F)c1 | n | n
CC(=O)Nc1ccc(OC(C)=O)cc1 | n | n
C[C@@]1(C(=O)O)NCCc2cc(O)c(O)cc21 | n | 8.9µM
COc1ccc2c(c1)CCc1cnc(-n3ncc(C(=O)NCC(C)(C)CN(C)C)c3C)nc1-2 | u | 4.5µM
CN(C)Cc1ccccc1-c1cncnc1NC1CC1 | n | n
CCCCC/C=C\C/C=C\C/C=C\C/C=C\CCCC(=O)NCC(=O)O | u | n
CCNC1(c2cccs2)CCCCC1=O (stereo unspecified) | n | n
CCCCCCCc1cc2ccccc2c2c(C(C)=O)c(-c3ccccc3)c(C(=O)OC)n12 | n[8.59 µM] | n[8.59 µM]
OC[C@H]1OC(O)[C@H](O)[C@@H](O)[C@@H]1O (stereo partly specified) | n | n
Nc1nc(NCC2CCC(CNS(=O)(=O)c3cccc4ccccc34)CC2)nc2ccccc12 (stereo unspecified) | u | 11µM
COc1cc(OC)c(CN2CCOc3ccc(CN4CCC(O)CC4)cc3C2)c(OC)c1 | u | 14µM
Cc1cc(C(=O)Nc2cccc(-c3nc(CNC(=O)c4sc(C)nc4C)c(C)o3)c2)c(C)o1 | n | n
CC(=O)Nc1c(N)[nH]c(=O)n(C)c1=O | n | n
CC(NNC(=O)c1ccccc1)c1ccccc1 (stereo unspecified) | n | n
CC(=O)OC[C@H]1O[C@H](CC=NOC[C@@H](O)COCc2ccco2)C=C[C@H]1OC(C)=O | n[8.59 µM] | n[8.59 µM]
SMILES | Lassa entry | MARV entry inh
OC1(c2cccnc2)CCN(Cc2ccc3c(c2)CN(Cc2ccsc2)CCO3)CC1 | n | u
COc1ccc(NC(=O)c2ccc(-c3ccc(-c4noc(C)n4)cc3C)cc2)cc1N1CCN(C)CC1 | 15.8µM | 6.31µM
Cc1cnc(-n2ncc(C(=O)NCCc3ccncc3)c2-c2cccs2)nc1-c1ccc(F)cc1 | n | n
CCNC(=O)c1sc2ncnc(NCCCN3CCOCC3)c2c1C | n | n
C=C1CC[C@H](O)C/C1=C/C=C1\CCC[C@]2(C)[C@H]1CC[C@H]2[C@@H](C)/C=C\[C@@H](C)C(C)C | u | n
CC(C)C[C@@H](/C=C/S(C)(=O)=O)NC(=O)[C@H](CC(C)C)NC(=O)[C@H](CC(C)C)NC(=O)OCc1ccccc1 | 1.12µM | u
C=C[C@@H](C)[C@@H](OP1(=O)O[C@@H](C=C)C[C@H](C=C)O1)[C@H](C)CO[Si](C)(C)C(C)(C)C (stereo partly specified) | n | u
CN(C)Cc1ccccc1-c1ccc2ncnc(NC3CCNCC3)c2c1 | n | 7.1µM
O=C(O)/C=C\C(=O)O | n | n

Compound activity (PubChem BioAssay)
